Results on 28 compounds are retold here after PubChem BioAssay (Tox21).

A short description of test [1]: Human pregnane X receptor (PXR) small molecule agonists, qHTS cell viability counter screen (AID 1346977). Further: nearly all actives have a fitted effect of over 50% in size. Further: potency means the concentration at half of the fitted maximal effect. The method in brief:
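In each well, the PXR reporter HepG2 line was checked for viability: CellTiter-Fluor reagent added 23hr post-dosing, fluorescence read after 1hr incubation at 37C.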

The nature of test [2]: Caspase-3/7 induction in HepG2 cells by small molecules, qHTS assay (AID 1346978). Further: nearly all actives have a fitted effect of over 15% in size. A digest of the protocol:
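Caspase-3/7 induction was measured by Caspase-Glo 3/7 luminescence (30 min, room temperature) after a 17 hr compound exposure of wild-type HepG2 cells seeded at 2,000 per well and pre-incubated 5 hr.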

A short description of test [3]: Caspase-3/7 induction in CHO-K1 cells by small molecules, qHTS cell viability counter screen (AID 1346979). Further: nearly all actives have a fitted effect of over 35% in size. Further: potency means the concentration at half of the fitted maximal effect. The method in brief:
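Following a 5hr settling period, CHO-K1 cells at 1,500 per well received DMSO-dissolved compounds. Cell viability was quantified 16hr later by CellTiter-Fluor fluorescence, measured after 1hr with reagent at 37C.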
On the technique in general: In qHTS, concentration-response curves come from the screen itself.

A short description of test [4]: Caspase-3/7 induction in CHO-K1 cells by small molecules, qHTS assay (AID 1346980). Further: nearly all actives have a fitted effect of over 15% in size. Further: potency means the concentration at half of the fitted maximal effect. A digest of the protocol: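 Luminescent Caspase-Glo 3/7 read (30min, room temperature) quantified apoptosis induction. Cells were wild-type CHO-K1, treated with compound for 17hr at 37 C and 5% CO2.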
The nature of test [5]: Caspase-3/7 induction in HepG2 cells by small molecules, qHTS cell viability counter screen (AID 1346981). Further: series mostly up to about 92 µM; nearly all actives have a fitted effect of over 30% in size. The method in brief: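 Cell viability is measured as a cytotoxicity counter screen alongside the Caspase-Glo 3/7 readout in identical wells. Wild-type HepG2 cells are treated with test compounds for 16 hr at 37 C before CellTiter-Fluor addition and a 1-hr incubation.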

The target of test [6] is Nuclear receptor subfamily 1 group I member 2 (Homo sapiens) (UniProt O75469). The test is described as follows: Human pregnane X receptor (PXR) small molecule agonists, qHTS assay (AID 1346982). Further: nearly all actives have a fitted effect of over 35% in size. Further: potency means the concentration at half of the fitted maximal effect. The method in brief: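 Cells: HepG2 stably carrying PXR-Luc. Medium held 5% charcoal-stripped FBS. Compounds in DMSO added after 5 hr plating, incubated 24 hr, then luminescence quantified with ONE-Glo.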
Chain of Nuclear receptor subfamily 1 group I member 2 (Homo sapiens) (O75469 whole entry, looked up): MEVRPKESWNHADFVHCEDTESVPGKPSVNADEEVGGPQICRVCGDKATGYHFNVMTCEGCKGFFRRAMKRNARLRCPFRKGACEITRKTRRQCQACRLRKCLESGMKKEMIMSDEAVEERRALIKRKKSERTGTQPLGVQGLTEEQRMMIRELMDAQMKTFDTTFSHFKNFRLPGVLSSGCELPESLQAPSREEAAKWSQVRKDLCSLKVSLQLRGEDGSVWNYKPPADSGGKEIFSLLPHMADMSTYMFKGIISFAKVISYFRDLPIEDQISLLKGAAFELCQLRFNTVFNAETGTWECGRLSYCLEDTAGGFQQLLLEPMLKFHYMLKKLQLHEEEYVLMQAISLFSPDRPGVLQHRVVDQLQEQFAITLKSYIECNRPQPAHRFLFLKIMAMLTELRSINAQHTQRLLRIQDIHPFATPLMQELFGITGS

The target in test [7] is Cytochrome P450 2D6 (Homo sapiens) (UniProt P10635). As to the kind of experiment: Cytochrome P450 Family 2 Subfamily D Member 6 (CYP2D6) small molecule antagonists: luciferase reporter qHTS assay (AID 1671196). Further: nearly all actives have a fitted effect of over 50% in size. Further: potency means the concentration at half of the fitted maximal effect. On activity change, negative = inhibition: series mostly up to about 120 µM. The method in brief: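 Enzyme and proluciferin substrate were first combined with test chemical for 10 min at room temperature. Adding NADPH regeneration solution started a 1 h reaction, stopped with luciferin detection reagent and read by luminescence 20 min later.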
Chain of Cytochrome P450 2D6 (Homo sapiens) (P10635 whole entry, looked up): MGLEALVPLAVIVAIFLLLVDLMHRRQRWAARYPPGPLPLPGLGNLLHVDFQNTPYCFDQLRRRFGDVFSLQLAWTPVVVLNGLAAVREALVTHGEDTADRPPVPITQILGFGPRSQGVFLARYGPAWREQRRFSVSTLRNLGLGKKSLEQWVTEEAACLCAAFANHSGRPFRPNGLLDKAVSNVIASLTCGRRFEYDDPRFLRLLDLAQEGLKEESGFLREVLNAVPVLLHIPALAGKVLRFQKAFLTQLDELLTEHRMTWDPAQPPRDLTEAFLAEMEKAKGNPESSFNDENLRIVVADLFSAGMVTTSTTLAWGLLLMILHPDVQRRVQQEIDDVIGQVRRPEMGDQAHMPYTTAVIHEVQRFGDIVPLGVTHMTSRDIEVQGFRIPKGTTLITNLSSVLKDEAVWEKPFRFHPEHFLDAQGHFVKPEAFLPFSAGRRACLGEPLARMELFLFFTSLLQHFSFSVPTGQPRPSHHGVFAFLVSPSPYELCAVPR
For orientation: A reporter such as luciferase makes a cellular process visible.

For test [8], the target named is Nuclear receptor subfamily 1 group I member 2 (Rattus norvegicus) (UniProt Q9R1A7). The test is described as follows: Rat pregnane X receptor (rPXR) activation by small molecules, qHTS assay (AID 1346983). Further: nearly all actives have a fitted effect of over 20% in size. The conditions noted are these: rPXR luciferase reporter cells, One-Glo luminescence, 24 h; max activation: active compounds read high. A digest of the protocol:
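Luminescent readout (One-Glo luciferase, 30 min room temperature) followed 24 hr compound treatment at 37 C of rPXR cells plated 2,000 per well and preincubated 5hr; qHTS format with compounds delivered in DMSO.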

Test [9] deals with Nuclear receptor subfamily 1 group I member 2 (Homo sapiens) (UniProt O75469). The test is described as follows: CYP3A4 induction through human pregnane X receptor (PXR) by small molecules, qHTS assay (AID 1346984). Further: nearly all actives have a fitted effect of over 40% in size. Further: potency means the concentration at half of the fitted maximal effect. A digest of the protocol: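 Quantitative HTS in DPX-2 cells, i.e. HepG2 transfected with PXR response element and CYP3A4-promoter luciferase. Compounds in DMSO incubated 24hr at 37C; then P450-Glo CYP3A4 substrate, 3uM final, 3hr; One-Glo luminescence.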

The target is the same in test [10]. As to the kind of experiment: Human pregnane X receptor (PXR) activation by small molecules, qHTS assay (AID 1346985). Further: nearly all actives have a fitted effect of over 40% in size. Further: potency means the concentration at half of the fitted maximal effect. A digest of the protocol:
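DPX-2 cells (HepG2 co-transfected with a PXR response element and a CYP3A4-promoter luciferase construct) were seeded at 2,000 per well, rested 5 hr at 37C, then exposed to DMSO-dissolved compounds for 24 hr. Activation was read as luciferase luminescence.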

“And” between values parts separate entries of the source, which are not always exact repeats. Identical values can stand only once. A number with no mark means an inactive call. Results filed as inconclusive are left out. The source made the active and inactive calls. The call rests on the fitted dose curve; in most records, active means well fitted curve in the direction sought with a large enough effect in the repeat runs; inconclusive means weak or mixed curves; inactive means no such curve, though single readings can be large; an effect the other way counts as inactive or inconclusive.
On the % scale 0 is the no-effect control and ±100 the full control effect.

Chain of Nuclear receptor subfamily 1 group I member 2 (Rattus norvegicus) (Q9R1A7 whole entry, looked up): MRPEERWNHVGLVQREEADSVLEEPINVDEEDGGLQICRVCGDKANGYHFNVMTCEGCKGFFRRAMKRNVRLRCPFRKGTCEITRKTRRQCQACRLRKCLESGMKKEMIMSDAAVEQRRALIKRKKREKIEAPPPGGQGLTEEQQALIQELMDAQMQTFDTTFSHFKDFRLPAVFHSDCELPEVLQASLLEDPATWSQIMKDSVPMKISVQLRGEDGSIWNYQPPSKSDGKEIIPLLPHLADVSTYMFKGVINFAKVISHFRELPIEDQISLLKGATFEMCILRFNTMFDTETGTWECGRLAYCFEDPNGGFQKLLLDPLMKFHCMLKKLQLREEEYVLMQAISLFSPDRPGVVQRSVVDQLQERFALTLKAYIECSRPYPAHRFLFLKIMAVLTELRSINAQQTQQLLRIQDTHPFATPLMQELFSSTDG

As to `CC(C)(Oc1ccc(Cl)cc1)C(=O)OCCCOC(=O)C(C)(C)Oc1ccc(Cl)cc1`, the Potency result in test [1], in test [3], in [4], in test [5], in test [6] and in [7] was “inactive” in each case. The call in test [2] was inactive.
Take `Cc1ccccn1`: the Potency entry in test [1], in [3], in test [4] and in test [5] was “inactive” each time. The result in test [2] was inactive. Also, the max activation in test [8] was -5.22%.
On to `C=C(C)C(=O)OC(C)C`, for which the Potency result in test [1], in test [3], in test [4], in test [5], in [6] and in [7] was “inactive” each time. Further, the compound was classed as inactive in test [2].
As to `CCCCCCCCCCCCCCCBr`, the Potency entry in [1], in test [3], in test [4], in test [5] and in test [7] was “inactive” throughout. In test [2], the compound was called inactive.
Consider `CC(C(=O)O)c1ccc(-c2ccccc2)c(F)c1` (stereo unspecified), for which the Potency result in test [1], in [3], in [4], in test [5], in [9] and in [10] was “inactive” each time. Also, in [2], the result was inactive. For the same compound, the max activation in test [8] was -4.66%.
As to `CCN(CCO)CCCC(C)Nc1ccnc2cc(Cl)ccc12` (stereo unspecified), the activity change, negative = cytotoxicity is 4.23% [at 8.39 µM] in test [1], 0.797% [at 8.39 µM] in test [3] and 3.29% [at 8.39 µM] in [5]. Also, the caspase activation in [2] is 0.0326% [at 8.39 µM]. Moreover, the caspase-3/7 activation in test [4] was -0.893% [at 8.39 µM]. For the same compound, in [8], the max activation was -3.7%.
Turning to `O=C(O)Cc1sc(-c2ccccc2)nc1-c1ccc(Cl)cc1`, the Potency entry in test [1], in [3], in test [4], in test [5], in [9] and in [10] was “inactive” each time. For the same compound, the Potency result in test [7] was “inactive”. In test [2], the compound was classed as inactive. In addition, the max activation in test [8] was 0.948%.
As for `CCCC(=O)OCC`, the Potency entry in test [1], in test [3], in test [4], in test [5], in [6] and in [7] was “inactive” in each case. For the same compound, the compound was called inactive in [2].
With `CCOC(=O)CC(C)C`, the Potency entry in [1], in [3], in test [4], in [5] and in test [7] was “inactive” each time. The compound was classed as inactive in [2].
In the case of `C=CC(=O)OCC(C)OCC(C)OCC(C)OC(=O)C=C` (stereo unspecified), the Potency entry in [1], in test [5], in test [6] and in test [7] was “inactive” in each case. In addition, in test [2], the outcome was inactive. The Potency in test [3] and in test [4] was 24.3 µM (active) in each case.
For the compound `Cn1sccc1=O`, the Potency entry in [1], in test [4], in test [5] and in test [7] was “inactive” in each case. Further, in test [2], the call was inactive. For the same compound, the Potency was 30.6 µM (active) and 43.3 µM (active) in test [3]; 30.6 µM (active) and 61.1 µM (active) in [6].
On to `CCCCCCCCCCCCCCCCCBr`, for which the activity change, negative = cytotoxicity in test [1] is 1.63% [at 19 µM]; in test [3] it was 6.07% [at 19 µM]; in test [5], 2.8% [at 19 µM]. Further, in test [2], the caspase activation is 0.0731% [at 19 µM]. Further, the caspase-3/7 activation in test [4] was -0.258% [at 19 µM]. Moreover, the activation in test [6] is 1.46% [at 19 µM]. For the same compound, the activity change, negative = inhibition in test [7] is -1.15% [at 23.6 µM].
`CC(=O)/C=C/C1C(C)=CCCC1(C)C` (stereo unspecified): the Potency entry in [1], in [3], in [4], in test [5], in [6] and in [7] was “inactive” each time. Also, the result in test [2] was inactive.
On to `COc1ccccc1OC(=O)Oc1ccccc1OC`, for which the Potency entry in test [1], in [3], in test [4], in test [5], in [9] and in test [10] was “inactive” throughout. Besides, the compound was called inactive in [2]. Further, in test [8], the max activation was -1.11%.
On to `c1ccc(-c2nc[nH]c2-c2ccccc2)cc1`, for which the Potency result in [1], in [3], in [4], in test [5], in [9] and in test [10] was “inactive” each time. Besides, the compound was classed as inactive in test [2].
Turning to `CC[C@@H]1C[C@H](N(Cc2cc(C(F)(F)F)cc(C(F)(F)F)c2)C(C)=O)c2cc(C(F)(F)F)ccc2N1C(=O)OC(C)C`, the Potency entry in [1], in [3], in test [4], in [5] and in test [7] was “inactive” throughout. The result in test [2] was inactive. In addition, in test [6], the Potency is 770 nM (active).
Regarding `Cl/C(=C\n1cncn1)c1ccc(Cl)cc1Cl`, the Potency result in test [1], in [3], in test [4], in test [5] and in [10] was “inactive” each time. Moreover, in test [2], the compound was classed as inactive. Also, in test [8], the max activation was -0.206%. Further, the Potency was 22.4 µM (active) in test [9] and 15.5 µM (active) in [7].
Turning to `O=C1c2cccc(O)c2C(=O)c2c(O)cc(CO)cc21`, the figures for the Potency in test [1] and in [6] were 38.6 µM (active) and 8630 nM (active), respectively. Also, in [2], the result was inactive. Moreover, the Potency entry in test [3], in test [4], in test [5] and in test [7] was “inactive” each time.
On to `N#CCCNCCC#N`, for which the Potency entry in test [1], in test [3], in test [4], in test [5] and in test [7] was “inactive” throughout. The compound was called inactive in test [2].
Turning to `O=C(O)c1cn(C2CC2)c2cc(Cl)c(F)cc2c1=O`, the Potency entry in test [1], in test [3], in test [4], in [5], in test [6] and in [7] was “inactive” in each case. The outcome in [2] was inactive.
For the compound `Cc1ccc(C(C)c2ccc(C)c(C)c2)cc1C`, the Potency entry in test [1], in test [3], in test [4], in test [5] and in test [7] was “inactive” in each case. Also, the result in test [2] was inactive.
Consider `CCCCOC(O)CC` (stereo unspecified), for which the Potency result in test [1], in [3], in test [4], in [5], in test [6] and in test [7] was “inactive” throughout. For the same compound, the compound was called inactive in test [2].
On to `CC(C)(C)c1ccc(S)cc1`, for which the Potency entry in [1], in test [3], in test [4], in test [5], in test [6] and in test [7] was “inactive” throughout. In addition, the outcome in [2] was inactive.
Take `COC(=O)CSc1cc(N=c2sc(=O)n3n2CCCC3)c(F)cc1Cl`: the Potency result in [1], in test [3], in [4], in [5] and in [6] was “inactive” each time. In test [2], the compound was called inactive. For the same compound, the Potency in test [7] is 63.3 µM (active).
As to `O=C(Cl)c1c(Cl)cccc1Cl`, the Potency result in test [1], in test [3], in [4], in test [5], in test [6] and in test [7] was “inactive” each time. For the same compound, the call in test [2] was inactive.
Turning to `CC(=O)Nc1ccc(/C=N/NC(N)=S)cc1`, the Potency entry in test [1], in test [3], in test [4], in test [5], in test [9] and in test [10] was “inactive” in each case. Further, the Potency result in test [7] is “inactive”. In addition, the compound was classed as inactive in test [2]. Besides, the max activation in test [8] was -4.57% and -9.49%.
`CN1CCN(C2=Nc3ccccc3Sc3ccc(Cl)cc32)CC1`: the Potency result in test [1], in test [3], in test [4] and in test [5] was “inactive” throughout. For the same compound, the compound was classed as inactive in [2]. Further, the values for the Potency in test [9], in test [10] and in test [7] were 22.4 µM (active), 25.1 µM (active) and 15.5 µM (active), respectively.
As to `CNS(=O)(=O)Cc1ccc2[nH]cc(CCN(C)C)c2c1`, the Potency result in [1], in test [3], in [4], in test [5], in test [9] and in test [10] was “inactive” in each case. Moreover, the result in test [2] was inactive. The max activation in test [8] was -4.94%. For the same compound, in test [7], the Potency is 24.5 µM (active).
